Compounds without any hit were thinned out: in the full panel of roughly 83,000, 20% have a hit.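 Cells were grown in 96-well plates and exposed to the test compound at a single concentration for 48 hours; results are reported as percent growth, with values below 10 considered active.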 A number with no mark means an inactive call. Activity calls are given as the source filed them.
Experiments:
Assay in all cases: NCI-60 one-dose screen, 48 h (100 = growth as untreated, 0 = no growth, -100 = all killed)
NCI-H226 lung = details: 10 µM
NCI-H322M lung = details: 10 µM
HOP-62 NSCLC = details: 10 µM
NCI-H460 lung = details: 10 µM
NCI-H522 lung = details: 10 µM
A549/ATCC NSCLC = details: 10 µM
COLO 205 colon = details: 10 µM
DU-145 prostate = details: 10 µM
SF-268 CNS = details: 10 µM
SF-295 CNS = details: 10 µM
SF-539 CNS = details: 10 µM
M14 melanoma = details: 10 µM
HCT-15 colon = details: 10 µM
HT29 colon = details: 10 µM
SNB-75 CNS = details: 10 µM
SNB-19 CNS = details: 10 µM
PC-3 prostate = details: 10 µM
SK-MEL-5 melanoma = details: 10 µM
UACC-62 melanoma = details: 10 µM
HL-60(TB) leukemia = details: 10 µM unless noted

SMILES	growth (NCI-H226 lung)	growth (NCI-H322M lung)	growth (HOP-62 NSCLC)	growth (NCI-H460 lung)	growth (NCI-H522 lung)	growth (A549/ATCC NSCLC)	growth (COLO 205 colon)	growth (DU-145 prostate)	growth (SF-268 CNS)	growth (SF-295 CNS)	growth (SF-539 CNS)	growth (M14 melanoma)	growth (HCT-15 colon)	growth (HT29 colon)	growth (SNB-75 CNS)	growth (SNB-19 CNS)	growth (PC-3 prostate)	growth (SK-MEL-5 melanoma)	growth (UACC-62 melanoma)	growth (HL-60(TB) leukemia)
COc1cc2cc(C(=O)N3C[C@@H](CCl)c4c3cc(OC(=O)N3CCN(C(=O)CCC(=O)N5CCN(C)CC5)[C@@H]5CSSC[C@@H]53)c3ccccc43)[nH]c2c(OC)c1OC	-11.6% (active)	-7.14% (active)	-55.3% (active)	-67.7% (active)	-82.7% (active)	-59.7% (active)	-65.6% (active)	-4.3% (active)	-28.4% (active)	-88.5% (active)	-91.8% (active)	-81.7% (active)	-87.4% (active)	-84.3% (active)	-90.1% (active)	-50.2% (active)	-10.5% (active)	-100% (active)	-64% (active)	-37.6% (active)
O=C(/C=C/c1cccc(Br)c1)c1nc2ccccc2n1Cc1ccc(Br)cc1	-67.7% (active)	51.9%	-42% (active)	-40.3% (active)	-53.4% (active)	28%	-34.1% (active)	4.37% (active)	26.8%	-19.7% (active)	-66% (active)	-31.7% (active)	-78% (active)	-49% (active)	59.7%	-67% (active)	0.947% (active)	-26.4% (active)	-82.5% (active)	-19.3% (active)
CC(=C\C(=O)Oc1ccc2c3c1OC1C(O)CCC4(O)C(C2)N(CC2CCC2)CCC314)/C=C1\CCCc2ccccc21 (stereo unspecified)	56.3%	69.9%	85.6%	12.1%	47.2%	48.9%	39.4%	82.1%	73.5%	63.2%	67.8%	-51.4% (active)	7.2% (active)	8.3% (active)	59.8%	70.5%	40.8%	45.5%	-16.4% (active)	17.9%
COC(=O)c1cc(C(=O)CBr)n2c1ccc1c3ccccc3ccc12																				49.3%
COC(=O)C[C@](O)(CCC(C)C)C(=O)O[C@H]1C(OC)=C[C@@]23CCCN2CCc2cc4c(cc2[C@@H]13)OCO4	-20.4% (active)	-9.27% (active)	4.64% (active)	-26.2% (active)	-70% (active)	-20.5% (active)	-55.4% (active)	-24.1% (active)	-21.7% (active)	-23.6% (active)	-51.4% (active)	-76.4% (active)	-29.7% (active)	-47.5% (active)	-48.8% (active)	-28.3% (active)	-23.5% (active)	-70.4% (active)	-25.2% (active)	-38.5% (active)
O=C(/C=C/c1ccc(Cl)cc1Cl)c1nc2ccccc2n1Cc1ccc(Br)cc1	55.7%	84.4%	94.8%	78.1%	88.2%	86.5%	100%	83.9%	81%	79.4%	84%	78.4%	46.6%	53.9%	50.4%	74.8%	67.1%	85%	60.7%	60%
COc1ccc(OC)c(/C=C/C(=O)c2nc3ccccc3n2Cc2ccc(F)cc2)c1	-42.4% (active)	6.69% (active)	-40.4% (active)	-30.9% (active)	-52.4% (active)	8.34% (active)	-58.3% (active)	4.91% (active)	14.8%	-21.3% (active)	-80.4% (active)	-7.79% (active)	-61.8% (active)	-44.7% (active)	15.4%	-38.9% (active)	0.247% (active)	-21.1% (active)	-57.6% (active)	-11.3% (active)
C#CC[Se]C(=O)c1ccc(C(=O)[Se]CC#C)s1	76.5%	14.5%	29.8%	40.9%	99.8%	31.1%	86%	56%	105%	13.3%	65.5%	73.7%	93.2%	63.6%	109%	58.7%	44.9%	96.6%	92.3%	-19.7% (active)

Reference: PubChem BioAssay (NCI)
